Only some compounds are listed: those with a hit (about 0.97% of all), similar ones and a draw of the others.
PI4K2A block = PI4K2A (human) kinase inhibition; AID 1346378; Q9BTU6; purified PI4K2A, ADP-Glo luminescence, 1 h; active compounds read low; 420,000 compounds, 0.13% hits; activity change, negative = inhibition, % at 76.9 µM; in the data active = activity change below about -50%; inconclusive = mostly about -30% to -49%;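 note: -100% = wells without enzyme as full effect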
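Compounds are screened against recombinant PI4K2A using PI as substrate and ATP, the latter dispensed at 300 microM. Reactions run one hour at ambient temperature before ADP-Glo detection; full inhibition defined by wells lacking enzyme.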
Six1-Eya2 blk = inhibitors of human Six1/Eya2 interaction; Q15475+O00167; AlphaScreen GST-Six1/His-Eya2 binding, biochemical; active compounds read low; activity change, % (no concentration beside the values); 360,000 compounds, 0.56% hits; AID 651725
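Homogeneous AlphaScreen proximity assay pairing GST-Six1 with His-tagged Eya2 (added as 5X mix: 250 nM and 500 nM) in 50 mM Tris pH 8.0, 300 mM NaCl, 1 mM TCEP. Glutathione donor and nickel acceptor beads; 1 h, 37 °C, dark.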
CtBP-E1A inh = CtBP/E1A binding inhibition | AID 651724 | AlphaScreen GST-E1A/His-CtBP binding, 1536-well; active compounds read low | 340,000 compounds, 0.49% hits | activity change, % (test concentration not listed)
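Protein mix (5X: 125 nM each GST-E1A, His-CtBP) was incubated with pinned compound 2 h at 37 deg C in dark, in 50 mM Tris pH 8.0 buffer with 300 mM NaCl. Glutathione donor and nickel acceptor beads followed; AlphaScreen signal read after 1 h.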
Eya2 phos inh = blocks the phosphatase activity of human Eya2; recombinant Eya2, OMFP fluorescence dephosphorylation (OMFP is methylfluorescein phosphate); 330,000 compounds, 0.006% hits; O00167; Potency, µM (top dose mostly 76.9 µM), for inactives: at the highest dose activity, negative = inhibition, actives largely listed as inhibitors; active = well fitted inhibition curve with a large enough effect; inconclusive = small, poorly fitted or top-dose-only effect, or effect the other way; note: potency is the fitted concentration of half-maximal effect
Target sequence (O00167 whole entry, looked up): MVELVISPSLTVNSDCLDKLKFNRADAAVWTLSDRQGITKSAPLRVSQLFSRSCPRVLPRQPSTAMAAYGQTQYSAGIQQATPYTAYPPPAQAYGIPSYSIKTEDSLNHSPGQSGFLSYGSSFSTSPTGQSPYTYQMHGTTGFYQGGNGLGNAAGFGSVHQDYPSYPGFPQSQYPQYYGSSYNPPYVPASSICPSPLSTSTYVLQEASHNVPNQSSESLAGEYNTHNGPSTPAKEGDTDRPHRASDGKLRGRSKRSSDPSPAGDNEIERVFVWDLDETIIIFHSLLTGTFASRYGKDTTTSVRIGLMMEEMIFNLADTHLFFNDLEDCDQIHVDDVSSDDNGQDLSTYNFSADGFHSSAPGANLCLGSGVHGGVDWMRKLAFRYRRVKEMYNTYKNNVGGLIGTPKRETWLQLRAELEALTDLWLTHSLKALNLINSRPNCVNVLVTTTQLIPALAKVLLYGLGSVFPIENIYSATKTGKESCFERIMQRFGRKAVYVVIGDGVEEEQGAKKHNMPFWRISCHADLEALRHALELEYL
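Eya2 protein (added as 0.2 uM solution) was preincubated with compound for 10 min at ambient temperature in 50 mM HEPES pH 7.5, 50 mM NaCl, 5 uM MgCl2, 0.05% BSA, 1 mM DTT. OMFP (added at 50 uM) then reacted 10 min; fluorescence read at 485/525 nm.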
CCT chaperon mod = modulators of cytosolic chaperonin (CCT/TRiC) activity. 360,000 compounds, 0.3% hits. AID 651819. activity change, % (concentration not given with the values), hits read low. purified chaperonin ATPase assay, HTRF ADP detection, 30 min; in the data active = activity change below about -30%
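Enzyme 40 or 20 nM (batch-dependent) in Tris pH 7.4/KCl/MgCl2/DTT; cpd 76 uM single point; ATP 10 uM; 30 min 37 °C; Transcreener ADP HTRF detection, 30 min RT; ratio 665/615.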
Active calls of the source: *; ? = inconclusive; · = not tested or not shown; [ ] = another dose, or the depositor's remark. Cut-off read from the data, not from the text of the source, unless noted: active = activity change below about -65%; inconclusive = mostly about -30% to -63%; inactive = weaker than that. Unless noted, % is set by controls: 0 for no effect and ±100 for the full control effect.

SMILES | PI4K2A block | Six1-Eya2 blk | CtBP-E1A inh | Eya2 phos inh | CCT chaperon mod
CCOC(=O)CC(NC(=O)CCc1c(C)nc2c(c1C)c(=O)n(C)c(=O)n2C)c1ccc(OCC)c(OC)c1 (configuration not stated) | -2 | · | · | · | ·
Nc1ccc(N=Nc2ccc(N)cc2)cc1 | 9 | -11 | -5 | 17% | -2
Cc1ccccc1NC(=S)N(CCN(C)C)C(C)c1ccccn1 (configuration not stated) | 5 | -65* | -72* | 20% | -2
c1ccc(N2CCN(c3nc(-c4ccccn4)nc4ccccc34)CC2)cc1 | -7 | -67* | -71* | 13% | -1
COc1ccc(-c2ccc(C3C(C#N)=C(N)Oc4n[nH]c(C)c43)o2)cc1 (configuration not stated) | -8 | ? | -67* | 23% | -2
Cc1ccc(NC(=O)CN2C(=O)NC(C)(c3ccc(Cl)cc3)C2=O)cc1 (configuration not stated) | 3 | 0 | -5 | -16% | -2
CCN1CCN(C(c2ccc(C(F)(F)F)cc2)c2ccc3cccnc3c2O)CC1 (configuration not stated) | 15 | -86* | -1 | -9% | -1
O=c1c2cc3c(cc2n(Cc2cccc(F)c2)c(=O)n1Cc1nc(-c2ccccc2)no1)OCO3 | -7 | · | · | · | ·
N#C/C(N=Nc1ccccc1O)=N\Nc1ccccc1O | -14 | -70* | -82* | -28% | -4
COc1ccc(CCC(C)=O)cc1 | 4 | · | · | · | ·
C=CCN=c1scc(-c2ccco2)n1/N=C/c1ccc(O)c(O)c1O | -6 | -67* | -78* | 2% | -1
O=C(N/N=C/C(Br)=C\c1ccccc1)c1ccco1 | -9 | -8 | -82* | -2% | -1
COc1ccc(C(=O)NC(c2ccccc2Cl)c2cc(Cl)c3cccnc3c2O)cc1 (configuration not stated) | 3 | · | · | · | ·
O=C(Nc1cc(C(=O)Nc2ccccc2C(=O)O)cc(C(=O)Nc2ccccc2C(=O)O)c1)c1ccccc1 | -16 | -69* | ? | -7% | 1
CC1(c2ccccc2)NC(=O)N(CC(=O)Nc2nc(-c3ccccn3)cs2)C1=O (configuration not stated) | -6 | -91* | ? | 4% | -2
NCCNCCNCCN | 0 | -84* | -93* | 2% | -1
COc1ccc(/C(C)=C2\SC(=S)N(CCC(=O)O)C2=O)cc1 | 1 | -2 | 3 | -29% | 0
Cc1cc2c(n1-c1ccc(C(=O)NCc3cccc(Br)c3)cc1)CCC(C)C2 (configuration not stated) | -2 | · | · | · | ·
COc1ccc(OC)c(/C=C/C(=O)OCC(=O)N2CCCCC2)c1 | -3 | -15 | -77* | 2% | -5
CCc1nnc(NC(=O)CCC(=O)N2CCN(Cc3ccccc3)CC2)s1 | -3 | 4 | 8 | 2% | -93*
Cc1ccc(Nc2c(-c3ccccn3)nc3cccc(C)n23)cc1 | 5 | -88* | -98* | -10% | -1
CN(C)c1cccc(/C=C2\CC3(OC(=O)c4cccc(F)c4)CCCN2C3)c1 (configuration not stated) | -6 | · | · | · | ·
CC(=NNC(=S)N1CCC1)c1ccccn1 | -60* | -91* | -95* | · | -2
Cc1onc(-c2c(Cl)cccc2Cl)c1C(=O)Cl | -5 | · | · | · | ·
Cc1ccc(N2CC(C(=O)NCC3CCCO3)CC2=O)cc1Cl (configuration not stated) | -4 | 9 | 0 | 10% | -143*
SMILES | PI4K2A block | Six1-Eya2 blk | CtBP-E1A inh | Eya2 phos inh | CCT chaperon mod
CC(O)CCCCn1c(=O)c2c(ncn2C)n(C)c1=O (configuration not stated) | 1 | · | · | · | ·
Cc1cccc(NC(=O)Nc2nnc(N(C)C3CCCCC3)s2)c1C | -1 | · | · | · | ·
O=C(Nc1cccc(C(F)(F)F)c1)Oc1ccc(Cl)c2cccnc12 | -14 | -70* | -96* | -13% | 1
Cc1ccc(C2=N/C(=C\c3ccc(F)cc3)C(=O)N2)cc1 | 0 | 8 | · | 5% | -44*
COc1cc(/C=C2\C(=O)N(c3cccc(C(=O)O)c3)N=C2C)ccc1OCc1ccccc1 | -59* | -5 | -14 | · | 1
O=C(NC1CCCC1)C(c1ccncc1)N(C(=O)c1ccco1)c1ccc(F)c(Cl)c1 (configuration not stated) | -1 | -1 | 15 | 11% | -36*
O=C(Nc1ccc(N2CCOCC2)c2nonc12)C1CCCC1 | ? | -20 | -9 | -18% | -1
Cc1ccc(S(=O)(=O)n2cc(-c3ccccc3)c3ccccc32)cc1 | 3 | 0 | 22 | 12% | -31*
O=C(O)/C=C/C(=O)Nc1ccc2c(c1)C(=O)c1ccccc1C2=O | -15 | -67* | -23 | 2% | 2
COc1ccc(Br)cc1CNc1ccc2[nH]c(=O)[nH]c2c1 | -2 | -20 | -22 | -10% | 1
Cn1c(=N)c(S(=O)(=O)c2ccc(F)cc2)cc2c(=O)n3ccccc3nc21 | 5 | -11 | -15 | 17% | -2
O=C(/C=C\Nc1ccc2c(c1)OCO2)c1ccccn1 | -55* | -19 | -15 | ? | -3
Oc1ccc(CNc2ccccc2)c2cccnc12 | -12 | -89* | -94* | -1% | 4
Cc1cc2oc(C(=O)N(Cc3ccc(N(C)C)cc3)CC3CCCO3)c(C)c2cc1Cl (configuration not stated) | -5 | · | · | · | ·
C/C(=N\NC(=O)COc1ccccc1-c1ccccc1)c1ccccn1 | 6 | -65* | -25 | 2% | 2
CC(C)(c1ccccc1)c1ccc(OCC2CO2)cc1 (configuration not stated) | 1 | 17 | 37 | -2% | -30*
COCCn1c(-c2ccccc2)cnc1N | 9 | -88* | ? | 4% | 0
Cc1cc(C)c(S(=O)(=O)N2CCN(S(=O)(=O)N3CCC(C)CC3)CC2)c(C)c1 | -5 | -6 | 3 | -8% | -49*
CC(C)(C)OC(=O)NCCC(=O)N/N=C/c1cccc2cccnc12 | -5 | ? | -79* | -1% | 0
Cc1nnc2ccc(-c3cccc(NC(=O)c4ccc(Br)o4)c3)nn12 | -8 | ? | -65* | -4% | 1
COc1cccc(/C=N/NC(=O)c2ccc([N+](=O)[O-])cc2Cl)c1O | 2 | -89* | -88* | 2% | -1
Nc1cc(C(F)(F)F)ccc1NCCc1ccccn1 | 1 | 0 | -7 | -23% | -107*
CCNc1ccc2noc3c2c1C(=O)c1ccccc1-3 | -22 | -74* | -72* | ? | -1
CC(C)(C)C1=CC(=O)C(=O)C(C(C)(C)C)=C1 | 0 | -2 | · | -8% | 0
Nc1nonc1C(=O)N/N=C/c1cc(Br)ccc1O | 6 | -93* | -92* | 3% | -2
O=C(O)c1ccccc1C(=O)Nc1ccccc1 | -3 | 1 | -2 | -11% | 1

Source: PubChem BioAssay
